Compounds without any hit were thinned out: in the full panel of roughly 83,000, 20% have a hit.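 Values shown are percent growth following 48 h exposure of cells in 96-well plates to a single concentration of compound; below 10 was considered active.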 A number with no mark means an inactive call. Activity calls are given as the source filed them.
tested on: MALME-3M melanoma; test: NCI-60 one-dose screen, 48 h (100 = growth as untreated, 0 = no growth, -100 = all killed); conditions: 10 µM unless noted

Structure (SMILES) | growth
NS(=O)(=O)c1ccc(-n2cc(CC=O)nn2)cc1 | 108%
COc1ccc(N)cc1C(=O)Nc1cccc(-c2cc(=O)c3c(OC)c(OC)c(OC)cc3o2)c1 | 89.4%
O=C(CSc1nnc(-c2ccc(Cl)cc2)n1-c1ccccc1)Nc1ccc(F)cc1 | 80.1%
O=C(c1cccc(F)c1)n1ccc2cc(NC(=S)Nc3cccnc3)ccc21 | 92.7%
O=C(O)c1ccc(-n2cc(CNc3ccc(Cl)cc3)c(-c3ccc(F)cc3)n2)cc1 | 92.9%
CCC(CC)N1C(=O)/C(=c2\sc3n(c2=O)C2C(NN=3)N(CC)C(=O)N2CC)c2ccccc21 (configuration not stated) | 70%

tested on: MDA-MB-231 breast; test: as above; conditions: 10 µM unless noted

Structure (SMILES) | growth
COc1ccc(-c2nn(-c3ccccc3)cc2/C=C/C(=O)c2ccc(NC(=O)CCCCCCC(=O)NO)cc2)cc1 | 99%
O=C(NCCCNc1cc(-c2cn(-c3ccccc3)nc2-c2cccc(O)c2)ccn1)Nc1cccc(C(F)(F)F)c1 | 18.6%
Cc1[nH]nc2ccc(-c3nc4cnc(N5CCN(C)CC5)cn4c3Nc3ccc(F)cc3Br)cc12 | 8.94% (active)
O=C(/C=C/c1cccc(O)c1)c1ccc(O)cc1 | 89.3%
C#Cc1ccc(NC(=O)c2ccc(/C=C/C(=O)c3nccn3C)cc2)c(F)c1 | 23.6%
O=C(Nc1ccc(F)cc1)c1cc(-c2ccc(F)cc2F)ccc1O | 17.6%
Oc1ccc(CSc2nnc(-c3ccc(Oc4ccccc4)cc3)o2)c2cccnc12 | 45.5%
Cc1ccc(NC(=O)c2ccc(CN3CCN(C)CC3)c(C(F)(F)F)c2)cc1Oc1ccc(-c2[nH]nc3ncnc(N)c23)cc1 | 67.5%
N#Cc1c(NC(=O)c2ccccc2C(F)(F)F)sc2c1CCC(=O)C2 | 3.09% (active)
CCN(CC)c1ccc2cc(C(=O)NCCOCCOCCOCCn3cc(CCC(=O)Nc4ccc(C(=O)c5ccc(NC(=O)OC(C)(C)C)cc5)cc4)nn3)c(=O)oc2c1 | 53.7%
CS(=O)(=O)c1ccc(-c2nn(-c3ccccc3)cc2/C=N/NC(=O)c2ccncc2)cc1 | 104%
Cc1ccc(S(=O)(=O)N/N=C/c2cn(-c3ccc(F)cc3)nc2-c2ccc(S(C)(=O)=O)cc2)cc1 | 104%
CS(=O)(=O)c1ccc(-c2nn(-c3ccccc3)cc2/C=C/C(=O)c2ccc(Br)cc2)cc1 | 88.3%
O=C(NCCCNc1cc(-c2cn(-c3ccccc3)nc2-c2cccc(O)c2)ccn1)Nc1ccc(F)cc1 | 0.136% (active)
CN1C(=O)N(C)C2C1NN=c1s/c(=C\c3ccccn3)c(=O)n12 (configuration not stated) | 98%
Fc1ccc(-c2cc3nc(C(Cl)Cl)nc(-c4cccs4)n3n2)cc1 | -15.2% (active)
COc1ccc([C@H]2c3[nH]c4ccccc4c3C[C@@H]3C(=O)N(C4CCN(Cc5ccccc5)CC4)CC(=O)N23)c(OC)c1 | 77.7%
Cn1ccnc1C(=O)/C=C/c1ccc(C(=O)Nc2ccc(NC(=O)CCNC(=O)c3csc(Br)n3)cc2)cc1 | 72.9%
Cc1nn(-c2ccccc2)cc1/C=N/Nc1nc(Nc2ccccc2)nc(Nc2ccc(S(N)(=O)=O)cc2)n1 | -20.8% (active)
COCCC[C@H]1O[C@@](O)([C@H](C)[C@@H]2CC(OC)C(O)/C=C(C)/C=C(C)/C=C(\C)C(OC3O[C@@H](C)[C@H](O)C(O)[C@@H]3O)C(C)/C=C(C)/C=C(OC)/C=C(\C)C(=O)O2)C(OC)C(O)[C@]1(C)O[C@H]1C[C@@H](O)[C@H](O[C@H]2C[C@](C)(O)[C@H](O)C(C)O2)C(C)O1 (some centres not stated) | 84.1%
COc1ccc(N2C(=O)c3cc(OC)c(OC)cc3NC2SCc2ccccc2)cc1 (configuration not stated) | 91.5%
Cc1cc2nc(C(Cl)Cl)nc(-c3ccco3)n2n1 | 64.2%
COc1ccc(S(=O)(=O)NCCCNc2nccc(-n3cnc4ccccc43)n2)cc1 | 84.1%
O=C(NCCCNc1cc(-c2cn(-c3ccccc3)nc2-c2cccc(O)c2)ccn1)Nc1cc(C(F)(F)F)cc(C(F)(F)F)c1 | 66.8%
Cc1ccc(NC(=O)c2ccc(CN3CCN(C)CC3)c(I)c2)cc1Oc1ccc(-c2[nH]nc3ncnc(N)c23)cc1 | 39.3%
Cc1ccc(-n2cc(/C=C/C(=O)c3ccc(S(C)(=O)=O)cc3)c(-c3ccc(S(C)(=O)=O)cc3)n2)cc1 | 86.5%
